Entries with a potency or affinity are not part of this list. Results filed as inconclusive are left out. Unmarked numbers belong to inactive results.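 The calls were made as follows: active = in every test run, a fitted half-maximal concentration for signal decrease at or below twice the highest tested concentration; inconclusive = runs disagree, flat 30 to 70% decrease, or poor fit; inactive = the rest.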
test: miR-122 activators in hepatoma reporter cells, dose response, cell-based, Huh7 psiCHECK-miR122, Renilla luciferase, cherry-picked (AID 651956); conditions: 48 h; series mostly up to 35 µM; activity change, negative = signal decrease: at the top concentration;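 also: Renilla luciferase from a miR-122 sensor reporter so lower signal means miR-122 activation; 0% = median neutral control wells and -100% = median positive control wells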

| Structure (SMILES) | activity change, negative = signal decrease |
| --- | --- |
| COC(=O)C[C@@H]1CC[C@@H]2[C@@H](COc3ccc(NC(=O)c4cc(F)cc(F)c4)cc3C(=O)N2C)O1 | -26.7% |
| COc1cccc(C(=O)Nc2ccc3c(c2)C(=O)N(C)[C@H]2CC[C@H](CC(=O)NCc4ccc(F)cc4)O[C@H]2CO3)c1 | 100% |
| Fc1ccccc1-c1nc(-c2ccncc2)no1 | 44.4% |
| Cc1cc(C)cc(OCC(O)CN2CCC(CN3C(=O)c4cccc5cccc(c45)C3=O)CC2)c1 (centres undefined) | 1.75% |
| Cc1cc(C)n(C(=O)Cn2nc(C)c(Br)c2C)n1 | 28.7% |
| CC#CCCCC(=O)Nc1ccccc1C(=O)O | -9.61% |
| COCC(=O)N1[C@@H](CO)[C@@H]2c3ccccc3N(C(=O)C3CC3)C[C@@H]21 | 17.5% |
| CNC(=O)C[C@H]1CC[C@@H]2[C@H](COc3ccc(NC(=O)C(C)C)cc3C(=O)N2C)O1 | 158% |
| COCC(=O)Nc1ccc2c(c1)C(=O)N(C)[C@@H]1CC[C@@H](CC(=O)NCCCN(C)C)O[C@@H]1CO2 | -13.9% |
| CCCNC(=O)C[C@H]1CC[C@H]2[C@H](COc3ccc(NC(=O)c4ccc(C(F)(F)F)cc4)cc3C(=O)N2C)O1 | 11.7% |
| CCCC(=O)Nc1ccc2c(c1)C(=O)N(C)[C@@H]1CC[C@H](CC(=O)Nc3cn(C)nc3C)O[C@@H]1CO2 | -22.3% |
| CN1C(=O)c2cc(NC(=O)c3cccs3)ccc2OC[C@@H]2O[C@H](CC(=O)NCCN3CCCCC3)CC[C@H]21 | -18.4% |
| COCC(=O)N(C)C[C@@H]1[C@H](c2ccc(-c3ccccc3)cc2)[C@@H](CO)N1C(C)=O | -23.3% |
| CN(C[C@H]1N[C@@H](CO)[C@H]1c1ccc(-c2ccccc2)cc1)C(=O)C1CCC1 | -22.1% |
| OC[C@H]1[C@@H](c2ccccc2)[C@@H](CNCC2CCC2)N1CC1CC1 | 19.1% |
| Cc1ccc(NCC(=O)c2ccccc2)cc1Cl | 215% |
| CN1C(=O)c2cc(NC(=O)Nc3ccc(Cl)cc3)ccc2OC[C@@H]2O[C@@H](CC(=O)NCCN3CCCCC3)CC[C@H]21 | -3.03% |
| CCN(CC)CCOc1cccc(C(C)C)c1 | 5.69% |
| CC(C)Oc1ccc(C(CCN)C2CCCCC2)cc1 (centres undefined) | -110% |
| CNC(=O)C[C@H]1CC[C@H]2[C@@H](COc3ccc(NC(=O)C4CC4)cc3C(=O)N2C)O1 | 43.9% |

| Structure (SMILES) | activity change, negative = signal decrease |
| --- | --- |
| CCOc1ccc(C(CCc2ccccc2)NC(=O)c2ccccc2F)cc1OCC (centres undefined) | 122% |
| CCCCNC(=O)Nc1nnc(-c2ccc(OCC)cc2)o1 | -1.33% |
| COc1cc(Cl)cc(/C=N\NC(=O)c2ccc3c(c2)OCO3)c1O | 42.6% |
| OC[C@H]1[C@@H](c2ccccc2)[C@H](CNCC2CCC2)N1CC1CC1 | 30.6% |
| COc1cccc(OCc2cc(/C=N/Nc3ccc(C(=O)O)cc3)ccc2OC)c1 | 107% |
| O=C(N/N=C/c1ccco1)c1cccc(N2CCCC2=O)c1 | 104% |
| O=C(COc1ccccc1F)N1CCc2ccccc2C1 | 42.4% |
| CCNC(=O)Nc1ccc2c(c1)C(=O)N(C)[C@H]1CC[C@H](CC(=O)Nc3cccc(F)c3)O[C@@H]1CO2 | 147% |
| COCC(=O)N1[C@H](CO)[C@H]2c3ccccc3N(C(=O)C3CC3)C[C@H]21 | 0% |
| COc1cccc(COc2cc3ccccc3nc2C)c1 | -4.9% |
| COc1ccc(CNC(=O)NCCc2c[nH]c3ccccc23)cc1 | -1.23% |
| C/C=C/c1ccc([C@H]2[C@@H](CO)N[C@@H]2CN(CC)C(=O)CN2CCOCC2)cc1 | 10.4% |
| CN(C)C(=O)C[C@@H]1CC[C@@H]2[C@@H](COc3ccc(NC(=O)C4CC4)cc3C(=O)N2C)O1 | -4.71% |
| CCCCNc1cc(C)nc(NCc2ccccc2)n1 | -59.7% |
| Cc1ccc(OCC(O)Cn2c(=N)n(Cc3ccccc3)c3ccccc32)cc1 (centres undefined) | 19.9% |
| O=C(C1CCCCC1)N1C[C@@H]2[C@H](c3ccccc31)[C@H](CO)N2Cc1ccccc1Cl | -10% |
| CC(=O)N(C)C[C@@H]1[C@@H](c2ccccc2)[C@H](CO)N1C(=O)C1CCC1 | -15.8% |
| CCNC(=O)Nc1ccc2c(c1)C(=O)N(C)[C@H]1CC[C@@H](CC(=O)NCCOC)O[C@@H]1CO2 | 128% |
| COCCNC(=O)C[C@H]1CC[C@@H]2[C@H](COc3ccc(NC(=O)c4cnccn4)cc3C(=O)N2C)O1 | 42% [at 30 µM] |

From PubChem BioAssay AID651956 (Broad Institute, 2012)
